# Legend:
# Assay in all cases: DAPPL (digital affinity profiling via proximity ligation, sequencing); 10 mM Tris-HCl pH 7.5, 50 mM NaCl, 1 mM DTT, 4% glycerol, room temperature, 30 min; GST-TFs on glutathione beads, 16-mer random dsDNA library, 0.1% formaldehyde crosslink after washing; high values mean tight binding
# FEV = molecular target: T1, FEV (Homo sapiens, UniProt Q99581 1-238); details: protein: recombinant; tags: N-terminal GST; dsDNA, one strand shown
# T1 sequence: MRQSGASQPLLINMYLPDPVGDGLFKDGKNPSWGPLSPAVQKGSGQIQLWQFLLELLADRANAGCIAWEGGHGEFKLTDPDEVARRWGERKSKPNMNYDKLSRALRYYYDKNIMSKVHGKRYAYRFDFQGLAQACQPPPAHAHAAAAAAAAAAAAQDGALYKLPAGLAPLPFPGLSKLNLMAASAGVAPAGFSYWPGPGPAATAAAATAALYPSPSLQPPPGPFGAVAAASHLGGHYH
# Method in brief: (§1)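 Human transcription factors fused to GST were expressed in yeast, captured on glutathione beads, given DNA barcodes and pooled with a GST-only negative control. Pools were incubated with 200 nmole of a 16-mer random double-stranded DNA library in Tris/NaCl/DTT/glycerol buffer at room temperature for 30 min. They were then washed, crosslinked with 0.1% formaldehyde, proximity-ligated (BsaI/T4 ligase, 1 h, 37 °C), PCR-amplified and sequenced on an Illumina NextSeq500. Binding signal is each 6-mer's read frequency for a factor divided by its frequency for the GST control.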
# ETV5 = ETV5 (Homo sapiens, UniProt P41161 1-510); details: protein: recombinant; tags: N-terminal GST; dsDNA, one strand shown
# Method in brief: as §1
# HSF1 = HSF1 (Homo sapiens, UniProt Q00613 1-529); details: protein: recombinant; tags: N-terminal GST; chain copies: 3; dsDNA, one strand shown
# Method in brief: as §1
# SPIC = molecular target: T2, SPIC (Homo sapiens, UniProt Q8N5J4 1-248); details: protein: recombinant; tags: N-terminal GST; dsDNA, one strand shown
# T2 sequence: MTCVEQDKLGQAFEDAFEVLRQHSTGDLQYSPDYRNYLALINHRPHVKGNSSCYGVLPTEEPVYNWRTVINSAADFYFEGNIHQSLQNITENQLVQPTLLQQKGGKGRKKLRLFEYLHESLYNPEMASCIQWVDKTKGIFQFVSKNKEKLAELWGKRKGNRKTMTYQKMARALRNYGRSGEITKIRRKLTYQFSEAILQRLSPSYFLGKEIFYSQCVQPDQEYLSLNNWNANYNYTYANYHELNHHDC
# Method in brief: as §1
# ELF4 = ELF4 (Homo sapiens, UniProt Q99607 1-663); details: protein: recombinant; tags: N-terminal GST; dsDNA, one strand shown
# Method in brief: as §1
# ELK4 = molecular target: T3, ELK4 (Homo sapiens, UniProt P28324-2 1-405); details: protein: recombinant; tags: N-terminal GST; dsDNA, one strand shown
# T3 sequence: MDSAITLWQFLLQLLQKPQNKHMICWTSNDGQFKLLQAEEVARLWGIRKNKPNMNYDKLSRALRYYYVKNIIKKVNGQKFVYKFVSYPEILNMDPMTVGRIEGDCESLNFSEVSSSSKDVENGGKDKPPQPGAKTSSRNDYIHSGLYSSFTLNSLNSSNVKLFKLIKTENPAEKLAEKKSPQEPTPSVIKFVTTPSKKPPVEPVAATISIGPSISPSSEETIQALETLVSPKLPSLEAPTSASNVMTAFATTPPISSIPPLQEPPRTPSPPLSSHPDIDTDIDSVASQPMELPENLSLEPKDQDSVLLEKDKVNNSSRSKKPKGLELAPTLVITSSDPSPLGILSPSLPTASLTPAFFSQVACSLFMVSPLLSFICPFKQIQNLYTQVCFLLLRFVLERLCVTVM
# Method in brief: as §1
# ETV2 = molecular target: T4, ETV2 (Homo sapiens, UniProt O00321 1-342); details: protein: recombinant; tags: N-terminal GST; dsDNA, one strand shown
# T4 sequence: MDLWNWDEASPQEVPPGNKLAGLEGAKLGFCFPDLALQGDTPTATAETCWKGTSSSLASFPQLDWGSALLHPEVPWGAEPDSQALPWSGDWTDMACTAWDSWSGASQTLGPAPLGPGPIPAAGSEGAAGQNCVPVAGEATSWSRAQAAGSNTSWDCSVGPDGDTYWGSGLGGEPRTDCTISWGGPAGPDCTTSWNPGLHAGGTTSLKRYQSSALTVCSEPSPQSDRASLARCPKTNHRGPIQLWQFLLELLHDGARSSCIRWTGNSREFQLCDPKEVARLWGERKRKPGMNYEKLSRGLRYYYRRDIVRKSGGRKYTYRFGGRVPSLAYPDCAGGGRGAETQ
# Method in brief: as §1
# ELF3 = molecular target: T5, ELF3 (Homo sapiens, UniProt P78545 1-371); details: protein: recombinant; tags: N-terminal GST; dsDNA, one strand shown
# T5 sequence: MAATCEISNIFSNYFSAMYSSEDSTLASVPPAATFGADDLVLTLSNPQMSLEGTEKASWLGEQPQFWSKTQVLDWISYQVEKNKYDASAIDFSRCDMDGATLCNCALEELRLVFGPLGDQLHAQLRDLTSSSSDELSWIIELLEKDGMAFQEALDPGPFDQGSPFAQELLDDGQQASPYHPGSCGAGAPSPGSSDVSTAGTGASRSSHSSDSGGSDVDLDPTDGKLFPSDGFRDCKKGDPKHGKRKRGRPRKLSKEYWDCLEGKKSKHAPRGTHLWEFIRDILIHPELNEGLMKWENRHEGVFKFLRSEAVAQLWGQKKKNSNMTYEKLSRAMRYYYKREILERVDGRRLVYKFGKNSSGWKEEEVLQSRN
# Method in brief: as §1
# ETV1 = ETV1 (Homo sapiens, UniProt P50549 1-477); details: protein: recombinant; tags: N-terminal GST; dsDNA, one strand shown
# Method in brief: as §1
# CRX = CRX (Homo sapiens, UniProt O43186 1-299); details: protein: recombinant; tags: N-terminal GST; dsDNA, one strand shown
# Method in brief: as §1
# ELF4, sequence (Q99607 whole entry): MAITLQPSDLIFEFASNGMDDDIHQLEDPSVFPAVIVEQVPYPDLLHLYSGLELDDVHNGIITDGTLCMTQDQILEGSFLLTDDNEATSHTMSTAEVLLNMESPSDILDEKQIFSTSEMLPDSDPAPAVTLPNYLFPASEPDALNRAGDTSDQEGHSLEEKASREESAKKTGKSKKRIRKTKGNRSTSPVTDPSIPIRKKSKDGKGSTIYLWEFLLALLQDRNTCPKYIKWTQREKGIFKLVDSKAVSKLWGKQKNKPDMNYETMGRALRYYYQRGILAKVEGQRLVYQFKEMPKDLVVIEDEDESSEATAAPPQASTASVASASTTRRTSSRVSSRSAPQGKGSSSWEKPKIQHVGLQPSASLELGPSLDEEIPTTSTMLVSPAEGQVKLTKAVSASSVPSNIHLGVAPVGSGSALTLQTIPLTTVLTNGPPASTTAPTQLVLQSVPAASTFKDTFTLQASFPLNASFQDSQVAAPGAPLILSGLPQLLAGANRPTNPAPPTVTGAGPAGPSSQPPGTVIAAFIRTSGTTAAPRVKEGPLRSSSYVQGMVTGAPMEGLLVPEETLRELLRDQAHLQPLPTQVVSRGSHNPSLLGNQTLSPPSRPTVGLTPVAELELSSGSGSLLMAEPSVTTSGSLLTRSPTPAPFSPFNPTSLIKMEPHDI
# ETV5, sequence (P41161 whole entry): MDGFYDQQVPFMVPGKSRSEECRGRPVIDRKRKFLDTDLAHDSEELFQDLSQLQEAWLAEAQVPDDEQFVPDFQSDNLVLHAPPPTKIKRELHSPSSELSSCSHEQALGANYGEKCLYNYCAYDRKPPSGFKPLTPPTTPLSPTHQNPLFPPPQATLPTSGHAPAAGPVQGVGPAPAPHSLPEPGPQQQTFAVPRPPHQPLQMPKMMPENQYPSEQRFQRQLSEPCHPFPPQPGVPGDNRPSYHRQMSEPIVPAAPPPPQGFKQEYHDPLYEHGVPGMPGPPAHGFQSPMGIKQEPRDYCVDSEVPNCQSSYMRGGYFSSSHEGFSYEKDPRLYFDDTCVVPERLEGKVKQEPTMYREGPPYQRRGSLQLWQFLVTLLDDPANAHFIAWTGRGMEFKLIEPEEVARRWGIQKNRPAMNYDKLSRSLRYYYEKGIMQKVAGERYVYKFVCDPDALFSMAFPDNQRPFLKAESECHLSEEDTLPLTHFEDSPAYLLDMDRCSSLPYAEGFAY
# HSF1, sequence (Q00613 whole entry): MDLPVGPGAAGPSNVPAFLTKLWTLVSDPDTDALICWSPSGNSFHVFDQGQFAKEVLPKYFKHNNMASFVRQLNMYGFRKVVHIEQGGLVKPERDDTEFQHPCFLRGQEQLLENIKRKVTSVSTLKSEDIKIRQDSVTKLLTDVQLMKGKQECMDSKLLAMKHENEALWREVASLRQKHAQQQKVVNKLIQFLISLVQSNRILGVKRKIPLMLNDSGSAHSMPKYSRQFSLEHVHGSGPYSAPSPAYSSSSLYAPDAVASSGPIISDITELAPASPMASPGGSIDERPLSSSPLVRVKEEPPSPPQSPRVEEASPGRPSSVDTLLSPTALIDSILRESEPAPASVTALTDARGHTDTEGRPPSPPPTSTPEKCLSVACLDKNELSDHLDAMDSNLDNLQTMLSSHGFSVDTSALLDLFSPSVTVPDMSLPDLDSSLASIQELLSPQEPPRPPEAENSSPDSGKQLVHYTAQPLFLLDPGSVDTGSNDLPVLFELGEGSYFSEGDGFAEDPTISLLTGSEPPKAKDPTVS
# ETV1, sequence (P50549 whole entry): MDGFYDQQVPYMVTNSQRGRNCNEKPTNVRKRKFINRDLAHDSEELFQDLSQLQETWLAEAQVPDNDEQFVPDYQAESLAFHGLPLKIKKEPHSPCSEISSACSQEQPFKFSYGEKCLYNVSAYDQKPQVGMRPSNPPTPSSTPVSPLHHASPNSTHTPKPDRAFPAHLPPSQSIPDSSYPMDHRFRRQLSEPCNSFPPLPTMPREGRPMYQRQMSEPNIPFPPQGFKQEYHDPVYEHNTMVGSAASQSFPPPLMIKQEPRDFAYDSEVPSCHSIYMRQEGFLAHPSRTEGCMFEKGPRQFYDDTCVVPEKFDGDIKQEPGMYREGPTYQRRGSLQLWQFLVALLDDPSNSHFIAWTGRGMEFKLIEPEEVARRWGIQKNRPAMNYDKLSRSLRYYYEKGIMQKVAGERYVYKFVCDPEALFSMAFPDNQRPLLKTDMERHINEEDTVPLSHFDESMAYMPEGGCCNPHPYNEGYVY
# CRX, sequence (O43186 whole entry): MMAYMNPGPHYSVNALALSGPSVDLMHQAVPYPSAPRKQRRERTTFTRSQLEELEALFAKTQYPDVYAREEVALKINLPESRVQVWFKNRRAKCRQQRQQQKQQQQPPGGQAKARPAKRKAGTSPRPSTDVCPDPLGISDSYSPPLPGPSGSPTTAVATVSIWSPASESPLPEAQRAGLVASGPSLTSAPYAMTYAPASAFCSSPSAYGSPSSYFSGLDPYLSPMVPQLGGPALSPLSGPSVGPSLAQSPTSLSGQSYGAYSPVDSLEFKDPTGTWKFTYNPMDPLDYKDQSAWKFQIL
Sequence,binding signal (FEV),binding signal (ETV5),binding signal (HSF1),binding signal (SPIC),binding signal (ELF4),binding signal (ELK4),binding signal (ETV2),binding signal (ELF3),binding signal (ETV1),binding signal (CRX)
ATGTGC,"1.16 fold enrichment (6-mer frequency, TF over GST control)","1.16 fold enrichment (6-mer frequency, TF over GST control)","1.02 fold enrichment (6-mer frequency, TF over GST control)","1.17 fold enrichment (6-mer frequency, TF over GST control)","1.17 fold enrichment (6-mer frequency, TF over GST control)","1.21 fold enrichment (6-mer frequency, TF over GST control)","1.11 fold enrichment (6-mer frequency, TF over GST control)","1.1 fold enrichment (6-mer frequency, TF over GST control)","1.05 fold enrichment (6-mer frequency, TF over GST control)",
ATCATA,"1.07 fold enrichment (6-mer frequency, TF over GST control)","1.09 fold enrichment (6-mer frequency, TF over GST control)","1.16 fold enrichment (6-mer frequency, TF over GST control)","1.04 fold enrichment (6-mer frequency, TF over GST control)","1.08 fold enrichment (6-mer frequency, TF over GST control)","1.08 fold enrichment (6-mer frequency, TF over GST control)","1.16 fold enrichment (6-mer frequency, TF over GST control)",,"1.08 fold enrichment (6-mer frequency, TF over GST control)","1.39 fold enrichment (6-mer frequency, TF over GST control)"
ACCGTC,"1.17 fold enrichment (6-mer frequency, TF over GST control)","1.12 fold enrichment (6-mer frequency, TF over GST control)","1.13 fold enrichment (6-mer frequency, TF over GST control)","1.2 fold enrichment (6-mer frequency, TF over GST control)","1.17 fold enrichment (6-mer frequency, TF over GST control)","1.17 fold enrichment (6-mer frequency, TF over GST control)","1.29 fold enrichment (6-mer frequency, TF over GST control)","1.15 fold enrichment (6-mer frequency, TF over GST control)","1.19 fold enrichment (6-mer frequency, TF over GST control)",
CCACAA,"1.15 fold enrichment (6-mer frequency, TF over GST control)","1.19 fold enrichment (6-mer frequency, TF over GST control)","1.1 fold enrichment (6-mer frequency, TF over GST control)","1.09 fold enrichment (6-mer frequency, TF over GST control)","1.17 fold enrichment (6-mer frequency, TF over GST control)","1.07 fold enrichment (6-mer frequency, TF over GST control)","1.14 fold enrichment (6-mer frequency, TF over GST control)","1.39 fold enrichment (6-mer frequency, TF over GST control)","1.19 fold enrichment (6-mer frequency, TF over GST control)",
CGTCCT,"1.38 fold enrichment (6-mer frequency, TF over GST control)","1.32 fold enrichment (6-mer frequency, TF over GST control)","1.08 fold enrichment (6-mer frequency, TF over GST control)","1.27 fold enrichment (6-mer frequency, TF over GST control)","1.44 fold enrichment (6-mer frequency, TF over GST control)","1.4 fold enrichment (6-mer frequency, TF over GST control)","1.66 fold enrichment (6-mer frequency, TF over GST control)","1.31 fold enrichment (6-mer frequency, TF over GST control)","1.24 fold enrichment (6-mer frequency, TF over GST control)",
CTTGTT,"1.15 fold enrichment (6-mer frequency, TF over GST control)","1.22 fold enrichment (6-mer frequency, TF over GST control)","1.09 fold enrichment (6-mer frequency, TF over GST control)","1.25 fold enrichment (6-mer frequency, TF over GST control)","1.22 fold enrichment (6-mer frequency, TF over GST control)","1.17 fold enrichment (6-mer frequency, TF over GST control)","1.14 fold enrichment (6-mer frequency, TF over GST control)",,"1.31 fold enrichment (6-mer frequency, TF over GST control)","1.1 fold enrichment (6-mer frequency, TF over GST control)"
CTTGAC,"1.18 fold enrichment (6-mer frequency, TF over GST control)","1.14 fold enrichment (6-mer frequency, TF over GST control)","1.02 fold enrichment (6-mer frequency, TF over GST control)","1.14 fold enrichment (6-mer frequency, TF over GST control)","1.27 fold enrichment (6-mer frequency, TF over GST control)","1.37 fold enrichment (6-mer frequency, TF over GST control)","1.33 fold enrichment (6-mer frequency, TF over GST control)","1.33 fold enrichment (6-mer frequency, TF over GST control)","1.33 fold enrichment (6-mer frequency, TF over GST control)",

# — article PMC7862700, “An all-to-all approach to the identification of sequence-specific readers for epigenetic DNA modifications on cytosine”
